Measured values taken from ChEMBL document CHEMBL1157539, “Thousands of chemical starting points for antimalarial lead identification” (Nature, 2010).

test system: Plasmodium falciparum; assay: GSK_TCMDC: Inhibition of Plasmodium falciparum 3D7 in whole red blood cells, using parasite LDH activity as an index of growth. Test compounds present at 2uM; assay type: functional

Row | SMILES | Inhibition [%]
1 | CN(C)c1cccc2c(S(=O)(=O)Nc3cccc(CCN4CCC(N5CCCCC5)CC4)c3)cccc12 | 98
2 | CC[C@H](C)CNC(=O)c1cncc(-c2ccc(CNCC3CNCCCO3)cc2)c1.O=C(O)C(F)(F)F (stereo partly specified) | 100
3 | CCOc1cc(C(=O)Nc2ccc(-c3nc4ccccc4[nH]3)cc2)cc(OCC)c1OCC | 100
4 | Cc1cc(Nc2ccc(Cl)c(Cl)c2)n2nc(C)nc2n1 | 97
5 | CC(C)N1CCC(NC(=O)N2CCCN(c3ncnc4cc(-c5ccccc5)sc34)CC2)CC1.O=C(O)C(F)(F)F | 87
6 | O=C(NC1CC1)c1cnc(N2CCC(OCc3ccccc3)CC2)c(Cl)c1.O=C(O)C(F)(F)F | 90
7 | O=C(/C=C/c1cccc(Cl)c1)NCCCCCN1CCC(c2c[nH]c3ccccc23)CC1 | 89
8 | COc1ccc(-c2cnc3ccc(N4CCCC4)nn23)cc1OC.O=CO | 98
9 | C[C@@H](COc1ccccc1)NCC(O)c1ccc([N+](=O)[O-])c(OCc2ccccc2)c1 (stereo partly specified) | 93
10 | CCCCCCNC(=O)C1Cc2c([nH]c3ccc(Br)cc23)C2(CCN(CCc3ccccc3)CC2)N1 (stereo unspecified) | 100
11 | COc1cc(CNCCCCCCNCc2cc(OC)c(OC)c3ccccc23)c2ccccc2c1OC.CS(=O)(=O)O | 100
12 | COc1ccc2c(=NN=Cc3cccc(Cl)c3)cc(C)[nH]c2c1 | 100
13 | Cc1cc2c(cc1C(F)(F)F)N(C(=O)Nc1ccc(C(=O)NC3CCN(Cc4ccccc4)C3)cc1)CC2 (stereo unspecified) | 100
14 | CC1(C)N=C(N)N=C(N)N1OCc1cc(Cl)c(CON2C(N)=NC(N)=NC2(C)C)cc1Cl | 94
15 | COc1ccc2[nH]ccc(=NN=Cc3cccc(Cl)c3)c2c1 | 100
16 | CCCn1c(Sc2ccc(C#N)c([N+](=O)[O-])c2)nnc1-c1ccc(N(C)C)cc1 | 97
17 | COc1ccc2nc(C)cc(N/N=C/c3ccccc3[N+](=O)[O-])c2c1 | 100
18 | Cc1noc(-c2ccc3c(c2)CCN(CCC2CCC(NC(=O)c4cc5ccccc5[nH]4)CC2)CC3)n1.Cl (stereo unspecified) | 99
19 | CC(C)[C@H](NC(=O)c1ccc(O)c(-c2ccc(Cl)c(Cl)c2)c1)C(=O)NCCN(C)C | 92
20 | CC(C)CCN1CCCN(Cc2ccc(C(=O)Nc3ccc(C(C)(C)C)cc3)cc2)CC1.O=C(O)C(F)(F)F | 92
21 | Cl.Cl.N=C(N)c1ccc(-c2cc(-c3cccc(C(=N)N)c3)on2)cc1 | 96
22 | Fc1ccc2[nH]c(-c3ccc(-c4ccc(CN5CCN(CCN6CCOCC6)CC5)cc4)cc3)nc2c1.O=C(O)C(F)(F)F | 100
23 | COc1c(OC)c(OC)c2ccccc2c1CNCCCCCCNCc1c(OC)c(OC)c(OC)c2ccccc12.Cl | 100
24 | COC(=O)C1=CNC=C(C(=O)OC)C1c1ccc(Cl)c([N+](=O)[O-])c1 | 93
25 | CC(C)OC(=O)c1cccnc1SCC(=O)Nc1ccc(C(F)(F)F)cc1Cl | 97
26 | O=C(NC1CCN(c2ccc(F)cc2[N+](=O)[O-])CC1)c1cccs1 | 90

test system: Plasmodium falciparum; assay: GSK_TCMDC: Inhibition of Plasmodium falciparum Dd2 in whole red blood cells, using parasite LDH activity as an index of growth. Test compounds present at 2uM; assay type: functional

Row | SMILES | Inhibition [%]
27 | COc1cc2c(cc1OC)CN(CCc1ccc(NC(=O)c3cc4cc(Cl)ccc4[nH]3)cc1)CC2 | 6
28 | CCC(=O)c1ccc(-c2ccc(=O)n(CC(=O)N(CCN(CC)CC)Cc3ccc(-c4ccc(C(F)(F)F)cc4)cc3)n2)cc1 | 67
29 | Cc1cccc2c(C(=O)NC3CCN(Cc4ccccc4)CC3)cc(-c3cccnc3)nc12 | 10
30 | COC(=O)c1ccc(-c2ccc(C(=O)NCC3CCN(c4nc(N)c5cc(OC)c(OC)cc5n4)CC3)cc2)cc1 | 100
31 | N=C(N)NC(=O)Nc1cc(Cl)c(Br)c(Cl)c1 | 100
32 | O=C(O)C(F)(F)F.c1cc(CNCCc2ccncc2)cc(-c2csc(-c3nc4ccccc4[nH]3)c2)c1 | 99
33 | O=C(Nc1cccc(-c2cccc(-c3nc4cc(C(F)(F)F)ccc4[nH]3)c2)c1)c1csnn1 | 37
34 | CCc1ccc(C2CCN(CCCCNC(=O)c3ccc(-c4ccc(Cl)cc4)cc3)CC2)c(O)c1 | 99
35 | Fc1ccccc1C=NN=c1cc[nH]c2ccc(C(F)(F)F)cc12 | 61
36 | CC(=O)C1=NN(c2ccc(C)cc2)C(c2cccs2)N1c1ccccc1 (stereo unspecified) | 64
37 | CC(C)Oc1ccc2c(c1)OC(c1ccccc1)(C(F)(F)F)NC2=O (stereo unspecified) | 98
38 | O=C(/C=C/c1ccc(Cl)c(Cl)c1)NCCCCCN1CCC(NC(=S)Nc2ccc(F)cc2F)CC1 | 18
39 | COc1ccc(NC(=O)NC2CCN(CCCOc3ccnc4cc(Cl)ccc34)C2)cc1OC (stereo unspecified) | 16
40 | CCOC(=O)c1cc(C(=O)NCCCCN2CCC(c3cn(C)c4ccccc34)CC2)ccc1-c1ccc(C(F)(F)F)cc1 | 6
41 | CN(C)c1cccc2c(S(=O)(=O)Nc3cccc(CCN4CCC(N5CCCCC5)CC4)c3)cccc12 | 54
42 | CC[C@H](C)CNC(=O)c1cncc(-c2ccc(CNCC3CNCCCO3)cc2)c1.O=C(O)C(F)(F)F (stereo partly specified) | 0
43 | CCOc1cc(C(=O)Nc2ccc(-c3nc4ccccc4[nH]3)cc2)cc(OCC)c1OCC | 94
44 | Cc1cc(Nc2ccc(Cl)c(Cl)c2)n2nc(C)nc2n1 | 97
45 | CC(C)N1CCC(NC(=O)N2CCCN(c3ncnc4cc(-c5ccccc5)sc34)CC2)CC1.O=C(O)C(F)(F)F | 11
46 | O=C(NC1CC1)c1cnc(N2CCC(OCc3ccccc3)CC2)c(Cl)c1.O=C(O)C(F)(F)F | 71

Row | SMILES | Inhibition [%]
47 | O=C(/C=C/c1cccc(Cl)c1)NCCCCCN1CCC(c2c[nH]c3ccccc23)CC1 | 17
48 | COc1ccc(-c2cnc3ccc(N4CCCC4)nn23)cc1OC.O=CO | 98
49 | C[C@@H](COc1ccccc1)NCC(O)c1ccc([N+](=O)[O-])c(OCc2ccccc2)c1 (stereo partly specified) | 64
50 | CCCCCCNC(=O)C1Cc2c([nH]c3ccc(Br)cc23)C2(CCN(CCc3ccccc3)CC2)N1 (stereo unspecified) | 94
51 | COc1cc(CNCCCCCCNCc2cc(OC)c(OC)c3ccccc23)c2ccccc2c1OC.CS(=O)(=O)O | 100
52 | COc1ccc2c(=NN=Cc3cccc(Cl)c3)cc(C)[nH]c2c1 | 99
53 | Cc1cc2c(cc1C(F)(F)F)N(C(=O)Nc1ccc(C(=O)NC3CCN(Cc4ccccc4)C3)cc1)CC2 (stereo unspecified) | 48
54 | CC1(C)N=C(N)N=C(N)N1OCc1cc(Cl)c(CON2C(N)=NC(N)=NC2(C)C)cc1Cl | 77
55 | COc1ccc2[nH]ccc(=NN=Cc3cccc(Cl)c3)c2c1 | 99
56 | CCCn1c(Sc2ccc(C#N)c([N+](=O)[O-])c2)nnc1-c1ccc(N(C)C)cc1 | 98
57 | COc1ccc2nc(C)cc(N/N=C/c3ccccc3[N+](=O)[O-])c2c1 | 99
58 | Cc1noc(-c2ccc3c(c2)CCN(CCC2CCC(NC(=O)c4cc5ccccc5[nH]4)CC2)CC3)n1.Cl (stereo unspecified) | 41
59 | CC(C)[C@H](NC(=O)c1ccc(O)c(-c2ccc(Cl)c(Cl)c2)c1)C(=O)NCCN(C)C | 1
60 | CC(C)CCN1CCCN(Cc2ccc(C(=O)Nc3ccc(C(C)(C)C)cc3)cc2)CC1.O=C(O)C(F)(F)F | 12
61 | Cl.Cl.N=C(N)c1ccc(-c2cc(-c3cccc(C(=N)N)c3)on2)cc1 | 45
62 | Fc1ccc2[nH]c(-c3ccc(-c4ccc(CN5CCN(CCN6CCOCC6)CC5)cc4)cc3)nc2c1.O=C(O)C(F)(F)F | 100
63 | COc1c(OC)c(OC)c2ccccc2c1CNCCCCCCNCc1c(OC)c(OC)c(OC)c2ccccc12.Cl | 71
64 | COC(=O)C1=CNC=C(C(=O)OC)C1c1ccc(Cl)c([N+](=O)[O-])c1 | 79
65 | CC(C)OC(=O)c1cccnc1SCC(=O)Nc1ccc(C(F)(F)F)cc1Cl | 88
66 | O=C(NC1CCN(c2ccc(F)cc2[N+](=O)[O-])CC1)c1cccs1 | 91
